From PubChem
hERG WT inh – inhibitors of human wildtype KCNH2 potassium channel; activity change, % at 1.84 µM; Q12809; AID 720551; 340,000 compounds, 0.37% hits; U2OS, BacMam KCNH2, thallium flux FluxOr; hits give low values;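 active = maximum activity change below -70%; inconclusive = maximum activity change between -70% and -50%; inactive = maximum activity change above -50%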; note: % is set by controls: 0 for no effect and ±100 for the full control effect
Target sequence (Q12809 whole entry, looked up): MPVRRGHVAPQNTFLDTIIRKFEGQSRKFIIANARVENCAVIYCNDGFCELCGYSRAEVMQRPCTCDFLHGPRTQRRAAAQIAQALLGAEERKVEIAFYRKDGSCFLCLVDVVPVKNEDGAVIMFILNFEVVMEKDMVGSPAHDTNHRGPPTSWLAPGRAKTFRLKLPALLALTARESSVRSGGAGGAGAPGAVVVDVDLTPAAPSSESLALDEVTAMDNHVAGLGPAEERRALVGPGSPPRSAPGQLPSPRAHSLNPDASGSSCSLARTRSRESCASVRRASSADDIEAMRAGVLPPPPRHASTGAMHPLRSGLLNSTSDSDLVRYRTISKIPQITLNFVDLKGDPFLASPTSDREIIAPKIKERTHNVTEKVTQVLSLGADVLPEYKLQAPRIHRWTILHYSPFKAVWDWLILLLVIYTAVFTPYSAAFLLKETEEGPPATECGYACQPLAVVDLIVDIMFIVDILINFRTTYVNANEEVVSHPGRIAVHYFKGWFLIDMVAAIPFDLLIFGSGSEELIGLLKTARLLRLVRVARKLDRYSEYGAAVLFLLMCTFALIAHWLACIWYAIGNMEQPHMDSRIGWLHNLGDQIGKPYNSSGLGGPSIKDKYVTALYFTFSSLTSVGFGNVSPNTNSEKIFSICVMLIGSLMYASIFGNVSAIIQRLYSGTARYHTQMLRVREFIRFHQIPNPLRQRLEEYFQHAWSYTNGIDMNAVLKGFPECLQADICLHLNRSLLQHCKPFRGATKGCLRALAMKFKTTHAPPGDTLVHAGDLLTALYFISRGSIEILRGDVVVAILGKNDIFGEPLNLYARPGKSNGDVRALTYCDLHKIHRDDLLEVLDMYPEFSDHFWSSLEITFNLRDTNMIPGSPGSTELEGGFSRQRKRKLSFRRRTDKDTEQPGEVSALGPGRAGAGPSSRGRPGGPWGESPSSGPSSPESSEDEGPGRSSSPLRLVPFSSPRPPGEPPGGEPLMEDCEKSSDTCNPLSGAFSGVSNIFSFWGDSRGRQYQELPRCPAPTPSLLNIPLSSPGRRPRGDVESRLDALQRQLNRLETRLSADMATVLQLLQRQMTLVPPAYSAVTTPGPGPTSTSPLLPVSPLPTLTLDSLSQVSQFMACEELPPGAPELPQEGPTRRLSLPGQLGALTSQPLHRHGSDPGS
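U2OS cells were transduced with wild-type KCNH2 virus (2.03 x 10^8 / mL) for 4 h at room temperature, then cultured overnight at 37 C. Thallium flux was read with FluxOr dye. Rate constants were normalized to DMSO controls.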
Anesthetic bind – candidate novel general anesthetic via apoferritin binding; P02791; apoferritin/1-aminoanthracene competitive binding, fluorescence; Potency, µM (doses to about 77.5 µM), inactives show top-dose activity change, negative = displacement, usual class: inhibitors; 350,000 compounds, 0.074% hits; AID 485281; note: potency is the fitted concentration of half-maximal effect; % is set by controls: 0 for no effect and ±100 for the full control effect; nearly all actives have a fitted effect of over 20% in size
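Apoferritin-based anesthetic binding model; compound displacement of fluorescent 1-AMA measured as endpoint fluorescence after 10 minutes at room temperature, scaled to free-ligand and complex controls.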
IDH1 R132H inh – inhibitors of human mutant IDH1 R132H | O75874 | Potency, µM (titrated, usually from 76.6 µM), for the others: at the top dose activity change, negative = inhibition, actives largely listed as inhibitors | AID 602179 | 390,000 compounds, 0.093% hits | IDH1-R132H enzyme, NADPH consumption, diaphorase/resazurin fluorescence; note: potency is the fitted concentration of half-maximal effect; % is set by controls: 0 for no effect and ±100 for the full control effect; nearly all actives have a fitted effect of over 65% in size
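IDH1-R132H (0.5 ug/mL) preincubated 30 min with compound, then NADPH (0.016 mM) and alpha-KG (2 mM) added; 80 min at RT, pH 7.5. Remaining NADPH coupled via diaphorase/resazurin to fluorescence (540/590 nm); concentration-response curves normalized to no-enzyme control.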
ASM inhibitor – human S-ASM enzyme inhibition; AID 504937; 340,000 compounds, 0.006% hits; placental ASM, HMU-PC fluorogenic substrate, 60 min; Potency, µM (series often up to 57.5 µM), for inactives: at the highest dose activity change, negative = inhibition, usual class: inhibitors; note: potency is the fitted concentration of half-maximal effect
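qHTS format. ASM enzyme prepared from human placenta hydrolyses the fluorogenic substrate HMU-PC0 (9 uM final) over 60 min at 37 °C after a 10 min compound preincubation.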
KCNH2 3.1 inh – blocks the human KCNH2 3.1 channel isoform; U2OS KCNH2 3.1, thallium flux FluxOr; hits give low values; activity change, % (tested at about 1.8 µM); 340,000 compounds, 0.95% hits; AID 720553;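 active = maximum activity change below -70%; inconclusive = maximum activity change from -70% to -50%; inactive = maximum activity change above -50%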;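 note: thallium influx rate constant from kinetic fluorescence after stimulation buffer; % is set by controls: 0 for no effect and ±100 for the full control effect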
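Virally transduced U2OS (3.1 isoform, 4 h infection in dark at RT) → overnight 37 C → FluxOr + Red40 in HBSS/HEPES, 45 min → stimulation buffer, 2 min kinetic read → rate constant vs DMSO controls.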
Starred values were filed as active, the others as inactive; i = inactive; ? = inconclusive; . = no result given; [ ] = dose if it differs, or a comment. Only some compounds are listed: those with a hit (about 1.2% of all), similar ones and a draw of the others. Unless noted, calls come from the whole dose curve; as a rule, active = well fitted inhibition curve with a large enough effect; inconclusive = small, poorly fitted or top-dose-only effect; inactive = no such curve, though single readings can be large or run the other way.

SMILES | hERG WT inh | Anesthetic bind | IDH1 R132H inh | ASM inhibitor | KCNH2 3.1 inh
CCCC(=O)NC(c1ccccc1Cl)c1ccc2cccnc2c1O (centres undefined) | -17 | -17% | -14% | -2% | -97*
COc1cccc(C(=O)C2CCCN(Cc3ccc(OC)c(Cn4cncn4)c3)C2)c1 (centres undefined) | 13 | -11% | -1% | -4% | -3
O=C(O)c1ccc(C[n+]2c(-c3ccccc3)csc2Nc2ccccc2)cc1 | -4 | 2% | -21% | 4% | -2
Cc1nc(S(=O)(=O)Cc2ccccc2Cl)nc2c1CCC2 | -8 | -6% | 0% | 2% | -6
CC(C)c1ccc(NC(=O)C2CCCN(S(=O)(=O)c3ccc4[nH]c(=O)ccc4c3)C2)cc1 (centres undefined) | . | 1% | . | . | .
COc1cccc(CNC(=O)CCC2CCCN(C(=O)CCn3cncn3)C2)c1 (centres undefined) | 3 | -2% | 0% | -2% | -94*
Cc1ccc(C(=O)N/C(=C\c2cccs2)C(=O)NCCCn2ccnc2)cc1 | -181* | -6% | 0% | 5% | -99*
CCCN(CCC)CC(C)(C)NS(=O)(=O)c1ccc(Cl)cc1 | 0 | 2% | -8% | -2% | -140*
COc1ccc(CC2(CO)CCN(Cc3cnn(-c4ccccc4)c3)CC2)cc1 | -45 | -13% | 4% | 4% | -89*
O=C(CNc1cccc2ccccc12)N/N=C/c1ccc([N+](=O)[O-])cc1 | -19 | ? | -7% | -6% | .
COc1ccc(NC(=O)CC2C(=O)N(c3ccc(OC)cc3)C(=O)N2C(C)C)cc1 (centres undefined) | -30 | -6% | 2% | 5% | -82*
Cc1ccc(-c2ccc(=O)n(CC(=O)Nc3ccc(C(C)C)cc3)n2)cc1 | . | ? | 5% | . | .
COCCCN1C(=O)c2[nH]nc(-c3cc(C)ccc3O)c2C1c1ccc(F)cc1 (centres undefined) | . | ? | 0% | . | .
Cc1cc(N2CCN(c3ccc(F)cc3)CC2)nc2cc(O)ccc12 | ? | 115% | 10% | 66% | -79*
CCCC(=O)NC(c1ccc(C(C)C)cc1)c1ccc2cccnc2c1O (centres undefined) | -2 | -21% | 0% | 0% | -1
COc1ccc(OC)c(NC(=O)COCc2cc(-c3ccco3)on2)c1 | . | 5% | 25% | . | .
NC(=S)N/N=C/c1cccc(/C=N/NC(N)=S)c1 | -3 | 5% | 5% | 5% | -128*
CC(Oc1ccccc1)c1ccnc2nc(N3CCOCC3)nn12 (centres undefined) | i | -3% | 5% | 62% | -12
C/C=C\C1=C(CO)[C@H](O)[C@H]2OC2[C@@H]1O (some centres undefined) | . | 9%[15.3 µM] | . | . | .
Cc1c(C=O)c2ccccc2n1CC(=O)NCc1ccc2c(c1)OCO2 | -3 | -6% | 3% | -3% | -390*
Cc1ccc(C)c(OC(=O)CN2C(=O)c3ccccc3C2=O)c1 | -94* | ? | 5% | -10% | 2
CCOc1ccc2nc(Cl)c(C3CC(c4ccc(OC)cc4)=NN3S(C)(=O)=O)cc2c1 (centres undefined) | . | -8% | 0% | . | .
CCOC(=O)c1c(N2CCN(c3ccccc3)CC2)cc(C)nc1C | -48 | 3% | 2% | -1% | -97*
NS(=O)(=O)c1cccnc1Nc1ccc(Cl)c(Cl)c1 | 0 | 8.9µM* | 2% | -3% | -4
CCC(=O)Nc1cc(C(=O)O)ccc1Sc1ccccc1 | 0 | -2% | 0% | -2% | -116*
SMILES | hERG WT inh | Anesthetic bind | IDH1 R132H inh | ASM inhibitor | KCNH2 3.1 inh
COc1ccc(-c2sc3ccc(N4CCOCC4)cc3c2-c2ccc(OC)c(F)c2)cc1 | -13 | -10% | 9% | 6% | -87*
CCN1CCN(c2oc(COc3ccc(-c4ccccc4)cc3)nc2C#N)CC1 | 29 | 116% | 0% | ? | -71*
NS(=O)(=O)c1ccc(N2CCN(CCOc3ccc(Cl)cc3)CC2)nc1 | 3 | -10% | 30% | 0% | -95*
C=C(C)c1cccc(C(C)(C)NC(=O)N2CCN(C(=O)OCC)CC2)c1 | -1 | . | 10% | . | -71*
Cc1ccc(NC(=O)Cn2c(=O)n(-c3ccccc3)c(=O)c3ccc(C(=O)NCc4ccc5c(c4)OCO5)cc32)c(C)c1 | . | ? | -11% | . | .
O=C(CSc1ncc2c(n1)-c1ccccc1N(Cc1ccc(Cl)cc1)S2(=O)=O)c1ccc(Cl)cc1 | . | -14% | -16% | . | .
CC(C)c1ccc(Nc2c(-c3ccc(N(C)C)cc3)nc3cnccn23)cc1 | . | -12% | -3% | . | .
CCOc1ccc(C(=O)Nc2nnc(S(=O)(=O)N(CC)c3ccccc3C)s2)cc1 | . | 3% | -7% | . | .
O=C(Nc1cnccn1)c1ccncc1 | 0 | -2% | 11% | 9% | -84*
COc1cccc(CN2CC(C(=O)NCCCc3ccc(C)cc3)CCC2=O)c1 (centres undefined) | 7 | -9% | -1% | 6% | -86*
O=C(NCCCn1ccnc1)C(Cc1ccc([N+](=O)[O-])cc1)N1C(=O)c2ccccc2C1=O (centres undefined) | -119* | 0% | -3% | 3% | -88*
Cc1c(Cl)cccc1-n1nc(C)c2c(C)cc(=O)n(CC(=O)N3CCCc4ccccc43)c21 | . | 60% | -5% | . | .
CCOC(=O)C1(CCOc2ccccc2)CCN(Cc2ccc(O)c(OC)c2)CC1 | ? | -12% | 0% | 0% | -75*
Clc1cccc(Cl)c1C1Nc2cccc3cccc(c23)N1 | -6 | ? | 0% | -13% | -97*
CC(=O)c1ccc(NC(=O)C(NC(=O)c2ccccc2)=C(C)C)cc1 | -8 | -6% | 1% | 0% | -4
Nc1cc(=O)[nH]c(SCc2cccc3ccccc23)n1 | -8 | -15% | 0% | -7% | 4
COc1ccc(N(CC(=O)N2CCN(Cc3ccc4c(c3)OCO4)CC2)S(=O)(=O)c2ccc(F)cc2)cc1 | -44 | -15% | -2% | -1% | -86*
CC(=O)C1=C(O)C(=O)N(c2cc(C(C)(C)C)on2)C1c1ccc(Br)cc1 (centres undefined) | 2 | -21% | 2% | 17% | -82*
CCn1c(=O)cc(OCC(=O)N2CCN(c3ccc(C)cc3)C(C)C2)c2ccccc21 (centres undefined) | . | -7% | 0% | . | .
CC(C)Oc1ccc(CNC(=O)Cn2ncn3nc(-c4cccs4)cc3c2=O)cc1 | . | -8% | 16% | . | .
Cc1ccc(C(=O)CC(=O)c2ccc(C(C)(C)C)cc2)cc1 | 7 | -6% | 9% | 1% | -102*
Cc1ccc(NC(=O)c2sc3ccccc3c2Cl)cc1 | . | 2% | -13% | . | .
CN(Cc1cn(C)nc1-c1ccc(Oc2ccccc2)cc1)Cc1cnc2ccccn12 | 2 | -14% | 5% | 2% | -32
CCOC(=O)CC(=O)CSc1nc2c(sc(=S)n2-c2ccc(OCC)cc2)c(=O)[nH]1 | -24 | -4% | 6% | -4% | -8
